Test system: RABL3
Parameters: species or system human, MV4-11 + K-562 + COLO205 + SK-N-BE2 + OVCAR-8
Conditions: read-out: apparent Kd; compound concentrations:100 nM and 1000 nM (sheet 'Samples'); n = 1

With `Cc1cccc(-c2n[nH]cc2-c2ccc3ncccc3n2)n1` [GW786460X] the potency estimated from few doses was 1.26 µM.

Source: article PMC11062922 (Nature Chemical Biology, 2023)
